Results taken from PubChem BioAssay (NCATS).
Inconclusive results are not listed. Unless noted, calls follow the shape of the dose curve; as a rule, active = well fitted curve in either direction with a large enough effect (not every such curve was filed as active); inconclusive = small, poorly fitted or top-dose-only effect, or another doubt; inactive = flat fitted curve, though single readings scatter.

Experiments:
[1] = AP1 Signaling Pathway (AID 357); settings: ME-180 AP-1-bla reporter, EGF-induced, beta-lactamase ratio, 5 h; at 17.2 µM (top of the series) unless noted;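 also: ME-180 reporter cells stimulated with EGF at its EC50 level; % is scaled to controls: 0 for no effect and ±100 for the full control effect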
Method in brief: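 AP-1-bla ME-180 cells, Opti-MEM + 0.5% dialyzed FBS, plated overnight 37 °C. Cpd titration + EC50 EGF, 5 h 37 °C. CCF4 2.5 h RT; ex 405, em 460/530 ratio → %activity, AC50.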

[2] = NFAT Signaling Pathway (AID 444); settings: Jurkat NFAT-bla M1, carbachol, beta-lactamase ratio, 5 h; at 17.2 µM (top of the series) unless noted;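 also: carbachol stimulus at about its EC50 of 1 µM final; % is scaled to controls: 0 for no effect and ±100 for the full control effect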
Method in brief: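 Jurkat cells carrying an NFAT-driven β-lactamase reporter and co-transfected muscarinic M1 receptor were treated with compound plus carbachol (1 uM final, an EC50 level) for 5 h at 37 °C. CCF4 loading followed for 1 h at RT; 460/530 nm ratio gave %activity.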

[3] = Stat Signaling Pathway (AID 446); settings: ME-180 (cervical carcinoma) SIE beta-lactamase reporter, IL-6 stimulated, 5 h; at 17.2 µM (top of the series) unless noted;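 also: ME-180 cervical cancer cells given 40 pM IL-6 alongside compound; SIE-controlled beta-lactamase reporter measured as 460/530 nm FRET emission ratio; % is scaled to controls: 0 for no effect and ±100 for the full control effect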
Method in brief: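 FRET read-out (405 nm excitation, 460/530 nm emission) of a beta-lactamase reporter under a STAT-inducible element in ME-180 cervical carcinoma cells. Cells with compound receive 40 pM IL-6 for 5 h. Values are normalised to AC90 stimulation and AC90 JAK-inhibitor controls.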

[4] = biological target: Glucocorticoid receptor (Homo sapiens) (UniProt P04150); assay: GR-GFP Redistribution (AID 450;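 active = compounds whose dose series gives a full or clear partial fitted curve of increased nuclear translocation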; also: potency is read from the fitted curve at half-maximal effect)
Glucocorticoid receptor (Homo sapiens), sequence (P04150 whole entry, looked up): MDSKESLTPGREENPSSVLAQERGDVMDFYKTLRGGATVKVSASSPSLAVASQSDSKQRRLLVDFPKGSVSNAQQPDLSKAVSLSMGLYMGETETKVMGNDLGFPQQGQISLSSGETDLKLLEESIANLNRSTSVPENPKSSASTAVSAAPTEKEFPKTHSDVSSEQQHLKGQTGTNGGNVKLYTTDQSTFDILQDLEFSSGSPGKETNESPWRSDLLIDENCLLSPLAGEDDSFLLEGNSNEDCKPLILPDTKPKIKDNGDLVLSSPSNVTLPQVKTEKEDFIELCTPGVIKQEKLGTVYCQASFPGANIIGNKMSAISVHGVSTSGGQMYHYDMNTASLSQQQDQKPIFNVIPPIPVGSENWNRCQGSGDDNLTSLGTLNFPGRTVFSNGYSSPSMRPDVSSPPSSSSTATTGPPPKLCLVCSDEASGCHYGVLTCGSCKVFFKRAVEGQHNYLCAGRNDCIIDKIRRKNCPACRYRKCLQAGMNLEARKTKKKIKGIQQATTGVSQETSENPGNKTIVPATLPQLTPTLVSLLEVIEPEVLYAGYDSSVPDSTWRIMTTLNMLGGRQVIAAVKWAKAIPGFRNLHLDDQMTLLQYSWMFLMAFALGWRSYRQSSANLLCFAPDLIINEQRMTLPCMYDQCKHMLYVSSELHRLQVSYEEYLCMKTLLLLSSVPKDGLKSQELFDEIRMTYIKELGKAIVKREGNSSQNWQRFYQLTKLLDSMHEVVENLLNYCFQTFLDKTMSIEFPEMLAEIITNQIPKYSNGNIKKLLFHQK

CCOC(=O)C1=C(c2ccccc2)NC(SCC(=O)Nc2ccccc2C)=C(C#N)C1c1ccco1 (configuration not stated)
inactive: activity change, negative = inhibition [1] -1.47% | activity change, negative = inhibition [2] -6.28% | activity, negative = inhibition [3] -9.31% | Potency [4] > 20.6 µM

Cc1ccc(NC(=O)Cn2nc(C)c3ccccc3c2=O)cc1
inactive: activity change, negative = inhibition [1] 14.3% | activity change, negative = inhibition [2] 10.1% | activity, negative = inhibition [3] 6.34% | Potency [4] > 20.6 µM

CCOC(=O)C1=C(CSc2nc(C)cc(C)c2C#N)OC(N)=C(C#N)C1c1cccs1 (configuration not stated)
inactive: activity change, negative = inhibition [1] 18.8% | activity change, negative = inhibition [2] -27.2% | activity, negative = inhibition [3] -6.58% | Potency [4] > 20.6 µM

CC1(C)Cc2c(C#N)c(N3CCN(C(=O)c4ccccc4)CC3)nc(-c3ccco3)c2CS1
inactive: activity change, negative = inhibition [1] -7.63% | activity change, negative = inhibition [2] -24.6% | activity, negative = inhibition [3] 9.81% | Potency [4] > 20.6 µM

O=c1c2c3c(sc2n2cnnc2n1C1CCCCC1)CCC3
inactive: activity change, negative = inhibition [1] -5.1% | activity change, negative = inhibition [2] -1.53% | activity, negative = inhibition [3] 22.2% | Potency [4] > 20.6 µM

CCOP(=O)(c1ccccc1)c1nc(-c2ccc(F)cc2)oc1N1CCCCC1 (configuration not stated)
inactive: activity change, negative = inhibition [1] -11.9% | activity change, negative = inhibition [2] 3.09% | activity, negative = inhibition [3] 4.79% | Potency [4] > 20.6 µM

COC(=O)CSc1nc(C)c(C(C)=O)cc1C#N
inactive: activity change, negative = inhibition [1] 4.99% | activity change, negative = inhibition [2] -0.342% | activity, negative = inhibition [3] 7.71% | Potency [4] > 20.6 µM

COc1ccccc1C(=O)NCC(=O)n1nc(C)cc1C
inactive: activity change, negative = inhibition [1] -3.59% | activity change, negative = inhibition [2] -5.21% | activity, negative = inhibition [3] 10.4% | Potency [4] > 20.6 µM

COc1ccc(C(=O)c2oc3nc(C)cc(C)c3c2N)cc1
inactive: activity change, negative = inhibition [1] -14.2% | activity change, negative = inhibition [2] 13% | activity, negative = inhibition [3] -8.18% | Potency [4] > 20.6 µM

Cn1c(=O)n(Cc2ccccc2)c(=O)c2c1nc(NCC1CCCO1)n2Cc1ccccc1 (configuration not stated)
inactive: activity change, negative = inhibition [1] -28.9% | activity change, negative = inhibition [2] -16.1% | activity, negative = inhibition [3] -15.3% | Potency [4] > 20.6 µM

Nc1[nH]nc2nc(NCc3ccccc3)c3c(c12)CCN(Cc1ccccc1)C3
inactive: activity change, negative = inhibition [1] -11.4% | activity change, negative = inhibition [2] 0.244% | activity, negative = inhibition [3] 6.86% | Potency [4] > 20.6 µM

COc1ccc(CSc2nnc(C)n2N)cc1Br
inactive: activity change, negative = inhibition [1] -1.02% | activity change, negative = inhibition [2] -3.73% | activity, negative = inhibition [3] 8.37% | Potency [4] > 20.6 µM

CC1(C(=O)CSc2nc3ccccc3s2)CCC(=O)O1 (configuration not stated)
inactive: activity change, negative = inhibition [1] -6.34% | activity change, negative = inhibition [2] 1.72% | activity, negative = inhibition [3] 4.74% | Potency [4] > 20.6 µM

CCOC(=O)CNC(=O)CCCCCC(=O)NCC(=O)OCC
inactive: activity change, negative = inhibition [1] 7.11% | activity change, negative = inhibition [2] 1.76% | activity, negative = inhibition [3] 7.81% | Potency [4] > 20.6 µM

Cn1nnnc1SCC(=O)NCC(=O)c1ccccc1
inactive: activity change, negative = inhibition [1] -2.72% | activity change, negative = inhibition [2] 2.64% | activity, negative = inhibition [3] 0.0289% | Potency [4] > 20.6 µM

CCOc1cc(CN2CCOCC2)cc(C(C)=O)c1
inactive: activity change, negative = inhibition [1] 14.3% | activity change, negative = inhibition [2] -4.27% | activity, negative = inhibition [3] 1.95% | Potency [4] > 20.6 µM

O=C(O)C1CC(=O)n2c(nc3ccccc32)S1 (configuration not stated)
inactive: activity change, negative = inhibition [1] -9.56% | activity change, negative = inhibition [2] -10.4% | activity, negative = inhibition [3] 6.25% | Potency [4] > 20.6 µM

O=C(c1ccco1)N1CCN(c2ncnc3c2[nH]c2ccccc23)CC1
inactive: activity change, negative = inhibition [1] -12% | activity change, negative = inhibition [2] 11% | activity, negative = inhibition [3] -16.9% | Potency [4] > 20.6 µM
